Records with an inconclusive call do not appear. Where a call stands in place of a potency, no number is given. The source made the active and inactive calls. Calls come from the whole dose curve; as a rule, active = well fitted curve in the direction sought with a large enough effect; inconclusive = small, poorly fitted or top-dose-only effect, or another doubt; inactive = no such curve, though single readings can be large; an effect the other way counts as inactive or inconclusive.
What was measured:
MKL-1 = test: qHTS assay to identify novel small-molecules to repurpose for Merkel cell carcinoma treatment (AID 1296009); conditions: MCC and control cell lines, CellTiter-Glo viability, 72 h; series mostly up to 46 µM; note: nearly all actives have a fitted effect of over 60% in size; note: potency is the fitted concentration of half-maximal effect
Procedure, shortened: (§1)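 Luminescence from CellTiter-Glo, read 10 min after addition at room temperature, reported viability following a 72 hr, 37 degree celsius treatment with NPC or MIPE compounds in titration; values normalized to plate controls.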

MKL-2 = test: as above; conditions: MCC and control cell lines, CellTiter-Glo viability, 72 h; series mostly up to 46 µM
Procedure, shortened: as §1

UISO = test: as above; conditions: MCC and control cell lines, CellTiter-Glo viability, 72 h; series mostly up to 46 µM
Procedure, shortened: as §1

WaGa = test: as above; conditions: MCC and control cell lines, CellTiter-Glo viability, 72 h; series mostly up to 46 µM
Procedure, shortened: as §1

NIH3T3 = test: as above; conditions: MCC and control cell lines, CellTiter-Glo viability, 72 h; series mostly up to 44.8 µM
Procedure, shortened: as §1

C33A = test: Primary qHTS to identify gynecologic anti-cancer compounds using libraries of approved drugs and bioactive compounds (AID 1345084); conditions: Gynecologic cancer cell panel viability, ATPlite luminescence, 48 h; series mostly up to 57.5 µM; note: nearly all actives have a fitted effect of over 55% in size
Procedure, shortened: (§2)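 48 h compound exposure at 37 C, 5% CO2; five-point qHTS. ATPlite luminescence readout of cell ATP.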

CAOV3 = test: as above; conditions: Gynecologic cancer cell panel viability, ATPlite luminescence, 48 h; series mostly up to 57.5 µM
Procedure, shortened: as §2

CASKI = test: as above; conditions: Gynecologic cancer cell panel viability, ATPlite luminescence, 48 h; series mostly up to 57.5 µM
Procedure, shortened: as §2

Es-2 = test: as above; conditions: Gynecologic cancer cell panel viability, ATPlite luminescence, 48 h; series mostly up to 57.5 µM
Procedure, shortened: as §2

HeLa = test: as above; conditions: Gynecologic cancer cell panel viability, ATPlite luminescence, 48 h; series mostly up to 57.5 µM
Procedure, shortened: as §2

Q: For `CC[C@H](C)C(=O)O[C@H]1C[C@H](O)C=C2C=C[C@H](C)[C@H](CC[C@@H](O)C[C@@H](O)CC(=O)O)[C@H]21`, which Potency (MKL-1) is on record?
A: inactive

Q: What about the Potency (MKL-2) of the same compound?
A: inactive

Q: And the Potency (UISO)?
A: inactive

Q: What about the Potency (WaGa) of the same compound?
A: inactive

Q: Which results are given for `Cc1cccc(-c2[nH]c(C(C)(C)C)nc2-c2ccc3c(c2)OCO3)n1`?
A: Potency (MKL-1): 3720 nM (active); Potency (MKL-2): 743 nM (active); Potency (UISO): 1320 nM (active); Potency (WaGa): 2640 nM (active)

Q: With `CCOC(=O)[C@H]1O[C@H]1C(=O)N[C@@H](CC(C)C)C(=O)NCCC(C)C` as the compound, how does the Potency (MKL-1) read?
A: inactive

Q: What about the Potency (MKL-2) of the same compound?
A: inactive

Q: What about the Potency (UISO) of the same compound?
A: inactive

Q: What about the Potency (WaGa) of the same compound?
A: inactive

Q: Which results are given for `CCN1CCN(c2ccc(Nc3cc(N(C)C(=O)Nc4c(Cl)c(OC)cc(OC)c4Cl)ncn3)cc2)CC1`?
A: Potency (MKL-1): inactive; Potency (MKL-2): inactive; Potency (NIH3T3): inactive; Potency (WaGa): inactive; Potency (C33A): inactive; Potency (CAOV3): inactive; Potency (CASKI): inactive; Potency (Es-2): inactive

Q: For `CNC(=O)[C@H](Cc1ccccc1)NC(=O)[C@H](CC(C)C)[C@H](CSc1cccs1)C(=O)NO`, which Potency (MKL-1) is on record?
A: inactive

Q: What about the Potency (MKL-2) of the same compound?
A: inactive

Q: What about the Potency (UISO) of the same compound?
A: inactive

Q: Which results are given for `O=C(c1ccc(C(=O)N2CCC(N3CCCC3)CC2)c(Nc2ccccc2)c1)N1CCC(N2CCCC2)CC1`?
A: Potency (MKL-1): inactive; Potency (MKL-2): inactive; Potency (NIH3T3): inactive; Potency (UISO): inactive; Potency (WaGa): inactive; Potency (C33A): inactive; Potency (CASKI): inactive; Potency (Es-2): inactive; Potency (HeLa): inactive

Q: How did the Potency (MKL-1) turn out when `CC(C)(F)C[C@H](N[C@@H](c1ccc(-c2ccc(S(C)(=O)=O)cc2)cc1)C(F)(F)F)C(=O)NC1(C#N)CC1` was run?
A: inactive

Q: What about the Potency (MKL-2) of the same compound?
A: inactive

Q: What about the Potency (UISO) of the same compound?
A: inactive

Q: And the Potency (WaGa)?
A: inactive

Q: Which results are given for `COC(=O)[C@H](c1ccccc1Cl)N1CCc2sccc2C1`?
A: Potency (MKL-1): inactive; Potency (MKL-2): inactive; Potency (UISO): inactive; Potency (WaGa): inactive

Q: With `O=C(Nc1cccc(Cl)c1)Nc1ncc(CCNc2ncnc3ccsc23)s1` as the compound, how does the Potency (MKL-1) read?
A: 296 nM (active)

Q: And the Potency (MKL-2)?
A: inactive

Q: What about the Potency (UISO) of the same compound?
A: inactive

From PubChem BioAssay (NCATS)
